Where “and” joins values, the source holds several entries; their conditions need not be identical. Equal values may be shown once. Records with an inconclusive call do not appear. Calls of active or inactive are those of the source. Unless noted, the call rests on the fitted dose curve; in most records, active means well fitted curve in the direction sought with a large enough effect; inconclusive means small, poorly fitted or top-dose-only effect, or another doubt; inactive means no such curve, though single readings can be large; an effect the other way counts as inactive or inconclusive.
Assays:
[1] = Cellular Toxicity (caspase-3) HepG2 (AID 654); settings: HepG2 caspase-3 activation, luminescence, 0% = DMSO only, 100% = tamoxifen; series mostly up to 92.2 µM;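 further: cells exposed to compound for 16 hours before reading; 0% = DMSO alone and 100% = caspase signal from 100 µM tamoxifen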
Outline: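 Concentration-response AC50 values reflect caspase-3/7 induction in HepG2 cells after 16 hours of compound exposure, quantified by luminescence from liberated aminoluciferin and referenced to 100 uM tamoxifen as full stimulation.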

[2] = Cellular Toxicity (caspase-3) Jurkat (AID 655); settings: Jurkat caspase-3 activation, luminescence, DMSO = 0%, tamoxifen = 100%; series mostly up to 92.2 µM;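 further: cells exposed to compound for 16 h at 37 °C before reading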
Outline: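 5000 Jurkat cells/well; compound 16 hr, 37 °C; Caspase-Glo 3/7 added, 20 min RT; luminescence read. Norm: DMSO = 0%, tamoxifen 100 uM = 100%. AC50, Hill model.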

[3] = Cellular Toxicity (caspase-3) HUV-EC-C (AID 656); settings: HUV-EC-C cells, caspase-3 activation (apoptosis), vehicle = 0, 100 µM tamoxifen = 100%; series mostly up to 92.2 µM
Outline: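 qHTS; HUV-EC-C, 1000 cells/well; 5 hr settle, 16 hr cmpd, 37°C; Caspase-Glo 3/7, 20 min RT; luminescence. Norm: DMSO = 0%, tamoxifen 100 uM = 100%. Hill-fit AC50.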

[4] = Cellular Toxicity (caspase-3) SHSY5Y (AID 657); settings: SH-SY5Y caspase-3 activation, DMSO zero, 10 µM staurosporine = 100%; series mostly up to 91.7 µM
Outline: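 qHTS, SH-SY5Y, 1500 cells/well, 5 h pre-incubation 37 °C; compound 16 h 37 °C; Caspase-Glo 3/7 1 h RT; luminescence. Norm.: DMSO = 0, 10 uM staurosporine = 100%. Hill fit → AC50.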

[5] = Cellular Toxicity (caspase-3) BJ (AID 658); settings: BJ fibroblasts, luminescence, normalized: DMSO 0%, staurosporine 100%; series mostly up to 91.7 µM
Outline: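 Caspase-Glo 3/7 luminescence, read 1 hr after reagent at room temperature, in normal BJ fibroblasts exposed 16 hours at 37 °C. AC50 values from Hill-equation concentration-response, scaled between DMSO basal and 10 uM staurosporine as 100%.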

[6] = Cellular Toxicity (caspase-3) MRC-5 (AID 659); settings: MRC-5 cells, luminescence, normalized: DMSO 0%, 10 µM staurosporine 100%; series mostly up to 91.7 µM
Outline: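 Luminescent Caspase-Glo 3/7 read-out (1 h, room temperature) after a 16 h, 37 °C compound exposure of MRC-5 lung fibroblasts at 1500 cells/well. Concentration-response AC50 from Hill equation; 0% DMSO, 100% 10 uM staurosporine.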

[7] = Cellular Toxicity (caspase-3) Mesangial (AID 660); settings: mesangial cells, normalized: DMSO 0%, 100 µM tamoxifen 100%; series mostly up to 91.7 µM;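 further: combined caspase 3 and 7 activity read by Caspase-Glo luminescence; cells exposed to compound for 16 h before the caspase read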
Outline: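 AC50 values come from Hill-equation fits of caspase 3/7 activation, measured as Caspase-Glo luminescence in human glomerular mesangial cells exposed to compound for 16 h at 37 °C; 100% set by 100 uM tamoxifen.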

[8] = Cellular Toxicity (caspase-3) SK-N-SH (AID 661); settings: SK-N-SH caspase-3 activation, qHTS, DMSO as zero, staurosporine as full; series mostly up to 91.7 µM
Outline: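 Apoptosis readout in SK-N-SH neuroblastoma: Caspase-Glo 3/7 luminescence following 16 hr treatment in complete culture medium. Normalization used DMSO and 10 uM staurosporine controls.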

[9] = Cellular Toxicity (caspase-3) H-4-II-E (AID 663); settings: H-4-II-E rat hepatoma, scaled: DMSO 0%, 100 µM tamoxifen 100%; series mostly up to 92.2 µM;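 further: cells exposed to compound for 16 hr before readout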
Outline: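 Caspase 3/7 activation measured by luminescent aminoluciferin substrate cleavage after 16 hr compound treatment of H-4-II-E cells in complete medium. Increase normalized between DMSO (basal) and 100 uM tamoxifen (100%); Hill-equation AC50 from concentration-response.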

[10] = Cellular Toxicity (caspase-3) Hek293 (AID 664); settings: HEK293 caspase-3 activation, DMSO = 0%, 100 µM tamoxifen = 100%; series mostly up to 92.2 µM;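 further: cells exposed to compound for 16 h at 37 °C before readout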
Outline: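 Apoptosis readout: Caspase-Glo 3/7 signal in human HEK293 cells following 16-hour compound incubation. Responses scaled between DMSO baseline and 100 uM tamoxifen.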

[11] = Cellular Toxicity (caspase-3) N2a (AID 665); settings: N2a cells, luminescence, normalized: DMSO 0%, 10 µM staurosporine 100%; series mostly up to 92.2 µM;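 further: compound exposure lasted 16 h at 37 °C before readout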
Outline: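 Concentration-response qHTS: compound-induced caspase-3/7 luminescence in N2a cells (16 h, 37 °C), relative to DMSO and 10 uM staurosporine controls; AC50 obtained using the standard Hill equation.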

[12] = Cellular Toxicity (caspase-3) NIH 3T3 (AID 666); settings: NIH 3T3 caspase-3 activation, apoptosis/toxicity, 0% DMSO, 100% is 100 µM tamoxifen; series mostly up to 92.2 µM;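 further: 0% = DMSO basal and 100% = 100 µM tamoxifen stimulation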
Outline: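 Activity: caspase-3/7 induction, NIH 3T3 cells, 16 hr treatment at 37°C, luminescent Caspase-Glo detection; AC50 via Hill equation.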

[13] = Cellular Toxicity (caspase-3) Renal Proximal Tubule (AID 667); settings: renal proximal tubule cells, primary cells freshly taken from rat, solvent-only wells 0%, staurosporine 100%; series mostly up to 91.7 µM;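 further: cells exposed to compound for 16 hours at 37 °C before detection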
Outline: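 AC50 derived by standard Hill fit of concentration-response data, normalized between DMSO basal and 10 uM staurosporine as 100% stimulation. Cells: primary rat kidney proximal tubule, 16 h treatment at 37 °C.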

[14] = target: Thyroid hormone receptor beta (Homo sapiens) (UniProt P10828); test: qHTS assay for small molecule antagonists of thyroid hormone receptor beta signaling (AID 588547; active means well fitted inhibition curve with a large enough effect in the signal ratio, with a control signal flat, not every such curve was filed as active; the % refers to the signal ratio;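 further: cells stimulated with 0.4 nM T3 agonist during compound exposure; on the % scale 0 is the no-effect control and ±100 the full control effect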); settings: TR-UAS-bla HEK293, beta-lactamase ratio, antagonist mode, 18 h
Outline: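 Inhibition of T3-driven (0.4nM final) beta-lactamase reporter activity was measured over 0.59 nM to 92 uM compound after 18 h at 37 C. The cells were GripTite HEK293 TR-UAS-bla in charcoal/dextran-stripped serum, with CCF4 ratio read-out and IC50 from Hill fits.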

[15] = qHTS assay for small molecule disruptors of the mitochondrial membrane potential - 1 hr assay (AID 651754; calls by dose curve; further: on the % scale 0 is the no-effect control and ±100 the full control effect; nearly all actives have a fitted effect of over 35% in size); settings: series mostly up to 92.2 µM
Outline: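 In this qHTS format, a 1 hr compound treatment of HepG2 cells precedes Mito-MPS staining, and membrane potential is judged from aggregate (red) against monomer (green) fluorescence intensity.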

[16] = qHTS assay for small molecule disruptors of the mitochondrial membrane potential - 5 hr assay (AID 651755; calls by dose curve; further: on the % scale 0 is the no-effect control and ±100 the full control effect; nearly all actives have a fitted effect of over 40% in size); settings: JC-1-type ratio dye; series mostly up to 92.2 µM
Outline: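 Membrane-potential dye readout: red aggregate (540 ex/590 em) versus green monomer (490 ex/535 em) fluorescence after 30 min dye loading, following 5 hr compound exposure at 37C of overnight-plated HepG2 cells.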

[17] = target: Tumor necrosis factor (Homo sapiens) (UniProt P01375); test: qHTS assay to identify small molecules that stimulate Tumor Necrosis Factor-alpha (TNF-alpha) secretion (AID 651757; active means well fitted curve in the direction sought with a large enough effect in the signal ratio; the % refers to the signal ratio; further: 0% is about no effect); settings: Human cells, HTRF 665/615 ratio; series mostly up to 92.2 µM
Outline: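 Using 3000 THP-1 cells per well, compounds and controls were applied for 17 hrs at 37 C. Detection followed with two labeled anti-TNF-alpha antibodies (cryptate donor, XL665 acceptor) for 3 hr at room temperature, measured by TR-FRET.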

[18] = qHTS assay for environmental chemicals that activate the Aryl hydrocarbon Receptor (AhR) signaling pathway (AID 651777); settings: 1A2-DRE human hepatoma cells, luciferase, 24 h; active compounds read high; further: % of control where 0% means no effect; nearly all actives have a fitted effect of over 15% in size
Outline: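 Reporter gene assay: hepatoma cells with DRE/CYP1A2-luciferase, 24 hr compound incubation at 37 C, 5% CO2, luminescence after One-Glo (30 min, RT).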

[19] = target: Peroxisome proliferator-activated receptor alpha (Homo sapiens) (UniProt Q07869); test: qHTS assay for small molecule agonists of the peroxisome proliferator-activated receptor alpha (PPARalpha) signaling pathway (AID 651778); settings: PathHunter PPARalpha complementation, chemiluminescence, 6 h; active compounds read high; further: % of control where 0% means no effect
Outline: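 Chemiluminescence from complemented enzyme reported PPARalpha activation in cells after 6 hr of compound treatment at 37 C. The detection reagent was incubated for 60 min at room temperature, and compounds were scored as agonists.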

[20] = target: Nuclear receptor subfamily 1 group I member 2 (Rattus norvegicus) (UniProt Q9R1A7); test: qHTS assay for small molecule activators of the rat pregnane X receptor (rPXR) signaling pathway (AID 651751; call rule not given here; further: 0% is about no effect); settings: rPXR reporter cells, luciferase (One-Glo), 24 h
Nuclear receptor subfamily 1 group I member 2 (Rattus norvegicus), sequence (Q9R1A7 whole entry, looked up): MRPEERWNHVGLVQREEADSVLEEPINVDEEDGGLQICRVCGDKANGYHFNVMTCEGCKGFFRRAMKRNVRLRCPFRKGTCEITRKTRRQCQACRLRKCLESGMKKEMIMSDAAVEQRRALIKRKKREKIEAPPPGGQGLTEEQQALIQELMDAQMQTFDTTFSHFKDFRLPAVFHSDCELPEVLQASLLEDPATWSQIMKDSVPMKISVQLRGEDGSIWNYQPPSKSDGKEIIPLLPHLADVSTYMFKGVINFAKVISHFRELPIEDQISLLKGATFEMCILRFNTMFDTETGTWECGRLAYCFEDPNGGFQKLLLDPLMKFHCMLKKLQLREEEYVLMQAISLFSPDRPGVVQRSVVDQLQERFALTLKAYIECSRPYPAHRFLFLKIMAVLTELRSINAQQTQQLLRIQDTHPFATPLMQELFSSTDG

Peroxisome proliferator-activated receptor alpha (Homo sapiens), sequence (Q07869 whole entry, looked up): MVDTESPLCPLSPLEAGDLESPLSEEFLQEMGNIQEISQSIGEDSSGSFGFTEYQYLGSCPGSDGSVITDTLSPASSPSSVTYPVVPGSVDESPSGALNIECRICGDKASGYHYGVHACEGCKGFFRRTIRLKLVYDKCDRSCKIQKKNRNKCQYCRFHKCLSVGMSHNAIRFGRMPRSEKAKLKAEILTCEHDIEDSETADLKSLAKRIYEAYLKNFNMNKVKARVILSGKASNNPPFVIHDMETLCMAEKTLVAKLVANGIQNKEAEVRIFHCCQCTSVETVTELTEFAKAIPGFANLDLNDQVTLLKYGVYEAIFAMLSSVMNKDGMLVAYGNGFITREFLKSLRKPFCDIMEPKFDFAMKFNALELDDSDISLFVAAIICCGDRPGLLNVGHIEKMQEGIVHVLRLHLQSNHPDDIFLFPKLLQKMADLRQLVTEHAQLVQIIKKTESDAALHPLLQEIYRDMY
Thyroid hormone receptor beta (Homo sapiens), sequence (P10828 whole entry, looked up): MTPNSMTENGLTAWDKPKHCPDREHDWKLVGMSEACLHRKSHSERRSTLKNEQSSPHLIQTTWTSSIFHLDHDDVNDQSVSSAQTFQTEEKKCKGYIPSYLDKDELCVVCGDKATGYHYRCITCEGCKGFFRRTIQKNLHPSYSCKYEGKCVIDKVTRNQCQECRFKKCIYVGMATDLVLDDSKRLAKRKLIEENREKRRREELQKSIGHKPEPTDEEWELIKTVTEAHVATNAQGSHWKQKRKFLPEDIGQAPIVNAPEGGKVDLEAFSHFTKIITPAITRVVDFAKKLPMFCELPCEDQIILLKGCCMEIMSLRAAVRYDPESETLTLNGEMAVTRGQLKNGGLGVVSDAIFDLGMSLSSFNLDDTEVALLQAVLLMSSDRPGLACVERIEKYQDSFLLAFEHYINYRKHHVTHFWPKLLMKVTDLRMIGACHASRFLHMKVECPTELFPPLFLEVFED
Tumor necrosis factor (Homo sapiens), sequence (P01375 whole entry, looked up): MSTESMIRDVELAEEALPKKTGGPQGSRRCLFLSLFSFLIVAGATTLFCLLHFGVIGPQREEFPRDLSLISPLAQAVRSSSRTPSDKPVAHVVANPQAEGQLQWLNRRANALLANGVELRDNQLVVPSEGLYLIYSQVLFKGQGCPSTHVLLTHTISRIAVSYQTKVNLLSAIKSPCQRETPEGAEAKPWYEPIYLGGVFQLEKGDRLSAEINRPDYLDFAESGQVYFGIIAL

C=CC(C)(O)CCC=C(C)C (stereo not given)
inactive: outcome [1] | outcome [2] | outcome [3] | outcome [4] | outcome [5] | outcome [6] | outcome [7] | outcome [8] | outcome [9] | outcome [10] | outcome [11] | outcome [12] | outcome [13] | activity change % (negative = inhibition) [14] 22.9% and 4.85% | outcome [15] | outcome [16] | outcome [17] | activation [18] -0.577% and 0.957% | max response [19] -3.46% and 0.843% | max response [20] 2.77% and 2.88%

Reference: PubChem BioAssay (NCATS)
